Measured values reported in PubChem BioAssay (NCI).
The panel holds about 79,000 compounds, 15% with a hit somewhere; the sample as a whole holds those more often. Values without a mark were called inactive. Calls of active or inactive are those of the source. Cut-off read from the data, not from the text of the source: active = growth inhibition above about 70%; inactive = the rest.

Columns and labels:
[1] = NCI Yeast Anticancer Drug Screen. Data for the rad52 strain (AID 147);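 note: 0% = growth of vehicle-treated control cultures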; details: S. cerevisiae rad52 mutant growth inhibition, active compounds read high
Method in brief: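 Here a repair-compromised yeast strain receives each compound; its growth is then quantified and normalised to vehicle-only controls.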

[2] = NCI Yeast Anticancer Drug Screen. Data for the rad50EPP+ strain (AID 151);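 note: 0% = growth of vehicle-treated control cultures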; details: S. cerevisiae rad50 mutant strain, active compounds read high
Method in brief: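 Read-out is yeast growth inhibition relative to vehicle; cells used were the rad50EPP+ strain.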

[3] = NCI Yeast Anticancer Drug Screen. Data for the mgt1 strain (AID 153); details: S. cerevisiae mgt1 mutant growth inhibition, active compounds read high
Method in brief: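 Measured: inhibition of mgt1 yeast growth by compound, normalized to vehicle-treated cultures.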

[4] = NCI Yeast Anticancer Drug Screen. Data for the rad50 strain (AID 155);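 note: 0% = growth of vehicle-only cultures of the same strain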; details: S. cerevisiae rad50 strain growth inhibition, active compounds read high
Method in brief: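 A DNA repair-deficient yeast mutant serves as the test organism; compound-induced growth inhibition is calculated against vehicle-treated cells.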

[5] = NCI Yeast Anticancer Drug Screen. Data for the mec2-1 strain (AID 157); details: S. cerevisiae mec2-1 strain, active compounds read high
Method in brief: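 Using mec2-1 yeast: add compound, measure growth, express inhibition versus vehicle-treated cultures.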

[6] = NCI Yeast Anticancer Drug Screen. Data for the rad14 strain (AID 159);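 note: 0% = growth of vehicle-treated control cultures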; details: S. cerevisiae rad14 strain growth inhibition, active compounds read high
Method in brief: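 Vehicle-treated cultures served as the baseline for growth inhibition of a DNA repair-mutant yeast strain exposed to each compound.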

[7] = NCI Yeast Anticancer Drug Screen. Data for the sgs1 mgt1 strain (AID 161);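 note: 0% = growth of cultures given vehicle only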; details: S. cerevisiae sgs1 mgt1 strain, active compounds read high
Method in brief: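 Yeast cells carrying a defined DNA-repair defect were exposed to test compounds. Growth inhibition was measured relative to vehicle-treated controls.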

[8] = NCI Yeast Anticancer Drug Screen. Data for the CLN2oe strain (AID 163);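 note: 0% = growth of vehicle-only control cultures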; details: S. cerevisiae CLN2oe strain, active compounds read high
Method in brief: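 Whole-cell yeast growth assay. A strain engineered for altered cell-cycle control received compound, and inhibition relative to vehicle-treated cultures was recorded.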

[9] = NCI Yeast Anticancer Drug Screen. Data for the cln2 rad14 strain (AID 165);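 note: 0% = growth equal to vehicle treated cultures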; details: S. cerevisiae cln2 rad14 strain, active compounds read high
Method in brief: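 Yeast strain cln2 rad14, bearing defects in cell cycle control and DNA repair, serves as the test system; values reflect growth inhibition compared with vehicle.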

[10] = NCI Yeast Anticancer Drug Screen. Data for the bub3 strain (AID 167); details: S. cerevisiae bub3 mutant strain, active compounds read high
Method in brief: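 Inhibition values come from growth of compound-treated mutant yeast normalised to vehicle-treated controls.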

[11] = NCI Yeast Anticancer Drug Screen. Data for the wt2 strain (AID 169);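 note: 0% = growth of vehicle-treated yeast cultures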; details: S. cerevisiae wt2 strain growth inhibition, active compounds read high
Method in brief: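 Treated yeast vs. vehicle-treated yeast: growth inhibition determined.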

[12] = NCI Yeast Anticancer Drug Screen. Data for the mlh1 strain (AID 171);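 note: 0% = growth of vehicle-treated control cultures of the same strain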; details: S. cerevisiae mlh1 strain growth inhibition, active compounds read high
Method in brief: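 A yeast strain with a defined genetic lesion serves as the test organism. Cultures receive compound or vehicle, and growth is measured.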

[13] = NCI Yeast Anticancer Drug Screen. Data for the sgs1 strain (AID 173);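 note: 0% = growth of vehicle-only control cultures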; details: S. cerevisiae sgs1 mutant, active compounds read high
Method in brief: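 A genetically defined yeast mutant is incubated with the test compound, and its growth is compared to that of the same strain given vehicle.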

[14] = NCI Yeast Anticancer Drug Screen. Data for the mlh1 rad18 strain (AID 175); details: S. cerevisiae mlh1 rad18 strain growth inhibition, active compounds read high
Method in brief: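 Steps: expose repair-defective yeast to compound; measure growth; express inhibition against vehicle-treated controls.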

[15] = NCI Yeast Anticancer Drug Screen. Data for the rad18 strain (AID 177); details: S. cerevisiae rad18 mutant growth inhibition, active compounds read high
Method in brief: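 Measured value is growth inhibition of a yeast strain bearing a DNA repair alteration, referenced to vehicle-treated cells.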

[16] = at 5.0 µM (retest, dose inferred, filed as 0.5)
[17] = at 50.0 µM (retest, dose inferred, filed as 5.0)

O=C1OC(OC/C(Br)=C(\Br)COC2OC(=O)C(Cl)=C2Cl)C(Cl)=C1Cl (stereo not drawn)
growth inhibition ([1]; at 1.2 µM): 0%
growth inhibition ([1]; at 3.7 µM): 2%
growth inhibition ([1]; at 11.0 µM): 3%
growth inhibition ([1]; at 33.0 µM): 5%
growth inhibition ([1]; at 100.0 µM): 15%
growth inhibition ([2]; at 1.2 µM): -1%
growth inhibition ([2]; at 3.7 µM): 1%
growth inhibition ([2]; at 11.0 µM): 3%
growth inhibition ([2]; at 33.0 µM): 6%
growth inhibition ([2]; at 100.0 µM): 16%
growth inhibition ([3]; at 1.2 µM): -5%
growth inhibition ([3]; at 3.7 µM): -1%
growth inhibition ([3]; at 11.0 µM): 2%
growth inhibition ([3]; at 33.0 µM): 3%
growth inhibition ([3]; at 100.0 µM): 9%
growth inhibition ([4]; at 1.2 µM): 0%
growth inhibition ([4]; at 3.7 µM): 1%
growth inhibition [4, 16]: 37%
growth inhibition ([4]; at 11.0 µM): 0%
growth inhibition ([4]; at 33.0 µM): 7%
growth inhibition [4, 17]: 91% (active)
growth inhibition ([4]; at 50.0 µM): 98.7% (active)
growth inhibition ([4]; at 100.0 µM): 15%
growth inhibition ([5]; at 1.2 µM): -2%
growth inhibition ([5]; at 3.7 µM): 2%
growth inhibition [5, 16]: 20%
growth inhibition ([5]; at 11.0 µM): 5%
growth inhibition ([5]; at 33.0 µM): 13%
growth inhibition [5, 17]: 98% (active)
growth inhibition ([5]; at 50.0 µM): 96.1% (active)
growth inhibition ([5]; at 100.0 µM): 26%
growth inhibition ([6]; at 1.2 µM): 1%
growth inhibition ([6]; at 3.7 µM): 2%
growth inhibition ([6]; at 11.0 µM): 4%
growth inhibition ([6]; at 33.0 µM): 9%
growth inhibition ([6]; at 100.0 µM): 16%
growth inhibition [7, 16]: 39%
growth inhibition [7, 17]: 99% (active)
growth inhibition ([7]; at 50.0 µM): 93.1% (active)
growth inhibition ([8]; at 1.2 µM): -2%
growth inhibition ([8]; at 3.7 µM): -1%
growth inhibition ([8]; at 11.0 µM): 2%
growth inhibition ([8]; at 33.0 µM): 9%
growth inhibition ([8]; at 100.0 µM): 14%
growth inhibition [9, 16]: 17%
growth inhibition [9, 17]: 96% (active)
growth inhibition ([9]; at 50.0 µM): 57.6%
growth inhibition ([10]; at 1.2 µM): 0%
growth inhibition ([10]; at 3.7 µM): -2%
growth inhibition [10, 16]: 13%
growth inhibition ([10]; at 11.0 µM): -4%
growth inhibition ([10]; at 33.0 µM): 1%
growth inhibition [10, 17]: 93% (active)
growth inhibition ([10]; at 50.0 µM): 93.6% (active)
growth inhibition ([10]; at 100.0 µM): 16%
growth inhibition ([11]; at 1.2 µM): -1%
growth inhibition ([11]; at 3.7 µM): -2%
growth inhibition ([11]; at 11.0 µM): 0%
growth inhibition ([11]; at 33.0 µM): 3%
growth inhibition ([11]; at 100.0 µM): 10%
growth inhibition ([12]; at 1.2 µM): -1%
growth inhibition ([12]; at 3.7 µM): 0%
growth inhibition ([12]; at 11.0 µM): 2%
growth inhibition ([12]; at 33.0 µM): 4%
growth inhibition ([12]; at 100.0 µM): 12%
growth inhibition ([13]; at 1.2 µM): -1%
growth inhibition ([13]; at 3.7 µM): 0%
growth inhibition ([13]; at 11.0 µM): 0%
growth inhibition ([13]; at 33.0 µM): 6%
growth inhibition ([13]; at 100.0 µM): 20%
growth inhibition [14, 16]: 53%
growth inhibition [14, 17]: 96% (active)
growth inhibition ([14]; at 50.0 µM): 94.3% (active)
growth inhibition ([15]; at 1.2 µM): 1%
growth inhibition ([15]; at 3.7 µM): 3%
growth inhibition ([15]; at 11.0 µM): 9%
growth inhibition ([15]; at 33.0 µM): 24%
growth inhibition ([15]; at 100.0 µM): 60%
